# PNC inhibitor: blocks assembly of the perinucleolar compartment; 140,000 tested, 3.1% active; PC3M PTB-GFP, PNC prevalence imaging, 16 h; hits give low values; activity change (PNC), negative = inhibition, % at 10 µM; AID 2417;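 active = readout at or below -70, meaning at least 70% loss of cells showing the perinucleolar compartment, a nuclear body marking cancer cells; inconclusive = readout between -30 and a set limit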
#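 Read-out is percentage of cells bearing a perinucleolar compartment, from automated 20x imaging of fixed, Hoechst-stained PC3M PTB-GFP cells. Cells were seeded 4 h, then exposed 16 h to compound (23 nl of library stock) in duplicate plates.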
# ALDH1A1 block: inhibitors of human aldehyde dehydrogenase 1A1; Purified ALDH1A1, NADH fluorescence, propionaldehyde substrate; Potency, µM (titrated, usually from 75.3 µM), most hits filed as inhibitors; 220,000 tested, 7.3% active; AID 1030
# KDM4E inh: inhibitors of human JMJD2E histone demethylase; B2RXH2; 230,000 tested, 1.6% active; Potency, µM (titrated, usually from 57.1 µM), actives largely listed as inhibitors; AID 2147; JMJD2E catalytic domain, FDH-coupled NADH fluorescence (FDH is formaldehyde dehydrogenase); note: nearly all actives have a fitted effect of over 50% in size
# Target sequence (B2RXH2 1-337 limits assumed): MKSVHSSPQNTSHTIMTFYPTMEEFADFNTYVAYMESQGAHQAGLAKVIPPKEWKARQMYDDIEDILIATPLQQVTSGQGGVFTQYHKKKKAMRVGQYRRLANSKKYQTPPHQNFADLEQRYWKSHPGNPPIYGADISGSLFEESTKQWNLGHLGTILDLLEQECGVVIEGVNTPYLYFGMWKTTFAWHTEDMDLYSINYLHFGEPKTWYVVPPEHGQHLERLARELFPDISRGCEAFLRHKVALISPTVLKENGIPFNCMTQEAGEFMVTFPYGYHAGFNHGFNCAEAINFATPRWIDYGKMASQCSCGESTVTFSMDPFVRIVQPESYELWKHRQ
# HPGD inh: inhibitors of human 15-hydroxyprostaglandin dehydrogenase (HPGD) | P15428 | purified HPGD, NADH fluorescence kinetic, PGE2 substrate | Potency, µM, actives largely listed as inhibitors | 150,000 tested, 4.3% active
# Target sequence (P15428 whole entry, looked up): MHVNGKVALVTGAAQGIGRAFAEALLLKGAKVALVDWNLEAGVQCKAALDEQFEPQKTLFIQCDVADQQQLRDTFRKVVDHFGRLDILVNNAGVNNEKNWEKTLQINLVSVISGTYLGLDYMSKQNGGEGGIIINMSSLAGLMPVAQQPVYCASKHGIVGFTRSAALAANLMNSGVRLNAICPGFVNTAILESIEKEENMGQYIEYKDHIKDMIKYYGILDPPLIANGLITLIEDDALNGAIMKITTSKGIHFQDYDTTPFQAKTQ
#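 NADH formation kinetics: reaction with 30 uM PGE2 and 1 mM NAD+ (final), 20 nM enzyme, Tris-HCl pH 8 with Tween 20, after 15 min compound preincubation at room temperature. Fluorescence change, last versus first of five reads.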
# A number is an active result; . = inactive; ? = inconclusive; / = no result given; [ ] = remark or other dose. Compounds with a hit are over-represented: about 11% of the library has one in this group of screens. Unless noted, calls come from the whole dose curve; as a rule, active = well fitted inhibition curve with a large enough effect (not every such curve was filed as active); inconclusive = small, poorly fitted or top-dose-only effect, or another doubt; inactive = no such curve, though single readings can be large or run the other way.
SMILES,PNC inhibitor,ALDH1A1 block,KDM4E inh,HPGD inh
COc1ccc(C(C)=O)cc1COc1ccc(-n2cnnn2)cc1,.,3.5µM,.,?
O=C(Nc1cccnc1)c1ccccc1Oc1ccccc1,.,18µM,.,.
CC(C)CC(=O)NC(c1cccs1)c1ccc2cccnc2c1O (configuration not stated),/,.,.,/
CC(c1ccccc1)n1cc(C(=O)NCCN2CCOCC2)nn1 (configuration not stated),.,.,.,.
O=C(/C=C/c1ccco1)NCc1ccc(F)cc1,/,18µM,.,/
N#CC(C#N)=C1C=CC=CN1/C(=C\c1ccco1)C(=O)c1ccccc1,.,.,.,22µM
O=C1CC(c2ccco2)Cc2nc(N3CCN(Cc4ccc5c(c4)OCO5)CC3)ncc21 (configuration not stated),.,17.8µM,?,?
COc1cccc(-c2nn3c(-c4ccccn4)nnc3s2)c1,.,.,.,32µM
Cc1oc(C(C)(C)C)cc1C(N)=O,/,.,.,/
CCCCOc1ccc(/C=C/C2=CC(C)(C)NC(=S)N2)cc1OCC,/,?,.,/
C=C1CC[C@H](O)C/C1=C/C=C1\CCC[C@]2(C)[C@H]1CC[C@H]2[C@@H](C)/C=C\[C@@H](C)C(C)C,/,.,.,.
O=C(O)CCC/C=C\C[C@@H]1[C@@H](/C=C/[C@@H](O)COc2cccc(C(F)(F)F)c2)[C@H](O)C[C@@H]1O,/,.,.,.
O=C1CC(NC23CC4CC(CC(C4)C2)C3)C(=O)N1c1ccc2c(c1)OCO2 (configuration not stated),.,11µM,.,.
Cc1ccc(C(=O)CNc2cccc(Cl)c2)cc1,.,22µM,.,.
O=C(Cn1ncc2c1-c1ccccc1OC2)N(Cc1ccco1)C1CCCCC1,.,.,.,.
Cc1cccc(CSC(=N)N)c1,-115,.,.,/
O=C(CNCC1CCCO1)Nc1ccccc1N1CCCCCC1 (configuration not stated),.,.,.,.
CC(C)Oc1cccc(C(=O)NC(=S)Nc2cccc(NC(=O)c3ccccc3Cl)c2)c1,.,11.2µM,.,.
CCN(CC)S(=O)(=O)c1ccc(C(=O)Nc2nnc(-c3ccco3)o2)cc1,/,.,?,/
CN(C)S(=O)(=O)c1ccc(Cl)c(NC(=O)CSc2nc3c(cc2C#N)C(=O)CC(C)(C)C3)c1,-109,?,.,.
C/C(=N\NC(=O)CN(c1ccc(Oc2ccccc2)cc1)S(C)(=O)=O)C(C)(C)C,/,.,.,/
Cc1ccc2oc(-c3cccc(NC(=O)c4ccc(Br)o4)c3C)nc2c1,?,.,.,.
O=C(NCC1CCCO1)c1sc2ccccc2c1Cl (configuration not stated),.,?,.,8.9µM
Cc1ccc2c(CN3CCCc4ccccc43)cc(=O)oc2c1C,?,16µM,?,.
CC(C)(C)NS(=O)(=O)c1cnc(Cl)c(Cl)c1,.,32µM,.,.
SMILES,PNC inhibitor,ALDH1A1 block,KDM4E inh,HPGD inh
CC1CCN(C(=O)c2ccc(S(=O)(=O)Cc3cccc(F)c3)c([N+](=O)[O-])c2)CC1,.,25µM,.,.
O=C(N/N=C(/CC(=O)c1cccs1)C(F)(F)F)c1ccc(O)cc1,.,.,.,.
CCn1ncc(C2=NOC(C(=O)Nc3ccc(C)cc3)C2)c1C (configuration not stated),?,.,.,.
C[C@H](NCCN(C)C)[C@@H]1CCC2C3CCc4cc(O)ccc4[C@H]3CCC21C (some centres not stated),/,.[13.5 µM],/,.
O=C(NC(=S)NNC(=O)c1ccccc1O)c1cccnc1,/,?,20µM,/
CC(C)C1C(c2ccccc2)NC(c2ccccc2)CC1(O)c1ccc(F)cc1 (configuration not stated),/,/,.,/
Cc1nnn(-c2nonc2N)c1C(=O)NNC(=O)c1ccc(Cl)c(Cl)c1,/,.,.,/
NC(=O)c1sc(-c2ccsc2)cc1NS(=O)(=O)c1ccc(C(F)(F)F)cc1,/,/,.,/
O=S(=O)(Nc1ccc2c(c1)OCCO2)c1cccc2nsnc12,.,25µM,.,.
Cc1cc(C(=O)c2ccc(Cl)cc2)c(NC(=O)CCl)s1,.,0.89µM,.,.
CC1(C(=O)Nc2nnc(SCc3ccccc3)s2)Cc2ccccc2C(=O)O1 (configuration not stated),?,?,.,28µM
CCn1ncc([N+](=O)[O-])c1C(=O)Nc1ccc(C(=O)N2CCCCC2)cc1,.,?,.,2.2µM
CCCCCCc1nnc(N)s1,.,?,.,.
CCOC(=O)c1c(C)[nH]c(C(=O)N2CCN(c3ccc(OC)cc3)CC2)c1C,/,.,.,/
CCOCC(=O)Nc1cccc(NC(C)=O)c1,?,.,.,.
CCC1=C2CC[C@H]3C(=O)N(C)C(=O)[C@H]3[C@H]2[C@@]2(Cc3ccccc3)C(=NCC3CC3)OC(=O)N2C1=O,/,?,.,.
Cc1ccc(C(C)C)c(OCc2ccc(-c3nnco3)cc2)c1,.,.,.,10µM
CC(C)CNS(=O)(=O)c1ccc(CCC(=O)NCc2ccncc2)cc1,/,.,.,/
O=C1NC(=Nc2ccccc2)S/C1=C\C=C\c1ccco1,?,.,.,28µM
CN(C)CCn1c(CO)nc2c1c(=O)n(C)c(=O)n2C,/,.[13.5 µM],/,.
CC(=C/c1ccco1)/C=N/NC(=O)CSc1nnc(SCc2ccc(C)cc2)s1,.,?,.,?
CCOC(=O)c1c(NC(=O)C2=C(C)NC(=S)NC2c2ccc(F)cc2)sc(C)c1C (configuration not stated),.,14µM,?,?
CC(=O)c1ccc(NC(=O)OCCN2CCN(Cc3ccccc3)CCC2=O)cc1,/,.,/,.
COc1ccc(N(CN2C(=O)c3ccccc3C2=O)C(=O)C(C)C)cc1,?,11.2µM,.,.
CC(=O)c1c(COC(=O)c2ccccc2Cl)nc2ccccc2[n+]1[O-],/,/,.,/
SMILES,PNC inhibitor,ALDH1A1 block,KDM4E inh,HPGD inh
CCCCOCCOCCOCCCC,/,.,/,.
CCC(Sc1nc2cc3c(cc2c(=O)n1Cc1ccco1)OCO3)C(=O)Nc1ccccc1OC (configuration not stated),.,1.12µM,.,.
CCCCC(CC)CNC(=O)CCS(=O)(=O)c1cccc2nonc12 (configuration not stated),?,?,.,.
CC(C)(C)C(=O)[C@@H]1[C@@H]2C(=O)N(C3CCCCC3)C(=O)[C@@H]2[C@H]2c3ccccc3C=CN12,?,20µM,?,?
O=C(NC(=S)N1CCN(c2ccccn2)CC1)c1ccccc1,-92,.,.,.
C=C(C)CSc1nnc(CCCCCNC(=O)OC(C)(C)C)o1,/,/,.,/
CCOc1ccc(Oc2c(/C=N/NC(N)=O)c(C)nn2-c2ccccc2)cc1,.,32µM,.,.
COCCN1C(=O)N[C@@H](c2cccs2)C(C(C)=O)=C1C,/,.[13.5 µM],.[11.4 µM],.
CCOc1ccccc1NC(=O)Nc1cc(S(=O)(=O)N(C)C)ccc1C,/,.,.,/
CSc1ccc(/C=N/N2CCN(Cc3ccccc3)CC2)cc1,/,.,11.2µM,/
C[C@@H](NC(=O)C1(N)CCCC1)C(=O)O,/,.[13.5 µM],/,.
O/N=C(/Cc1ccccn1)c1ccccc1,?,.,.,.
CCC(=O)NC(c1cccs1)c1ccc2cccnc2c1O (configuration not stated),/,.,25.1µM,/
CO[C@H]1COC(=O)[C@H](C)COC(=O)[C@H](C)NC(=O)C/C=C\[C@H]1C,/,.[13.5 µM],/,/
CC(Sc1ccsc1[N+](=O)[O-])C(=O)NCCc1ccc(Cl)cc1 (configuration not stated),.,3.2µM,.,.
C/C(N[C@@H]1CSCC1O)=C1/C(=O)CC2[C@@H]1C2(C)C (some centres not stated),/,8.9µM,.,.
Nc1nc(CSc2nnnn2-c2ccccc2)nc(N2CCCc3ccccc32)n1,?,2.8µM,.,?
Cc1nn(-c2ccccc2Cl)c(Cl)c1/C=N/Nc1cccc(C(=O)O)c1,.,?,?,13µM
